Here are results for seven sequences from the supplement of paper PMC6555819.

Assay in all cases: PBM binding z-score (relative to random genomic background probes); higher = stronger binding; sequences stand for … in GC…GCGATTGACAGCGTAGAATGAAGG
Experiment [1] relates to RARb homodimer (NR concentration 270 nM). Put shortly: (§1)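 Binding z-scores take random background probes as their reference. They come from custom Agilent 4×180K protein-binding microarrays incubated 1 h with ligand-free nuclear receptor dimers, with antibodies against each partner (one per run) detecting binding. Scanned fluorescence was regression-normalized.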
For experiment [2], the system named is RARg:RXRa (NR concentration 270 nM, RXRa partner concentration 90 nM). Put shortly:
as §1

Experiment [3] has as its system RARg homodimer (NR concentration 270 nM). A digest of the protocol:
as §1

The test system of experiment [4] is RXRa DBDmut IVT, anti-RXR (DBD mutation: RXRa K156A/R161A, NR concentration 90 nM). Put shortly: as §1
Experiment [5] has as its system RXRa homodimer (NR concentration 180 nM). Put shortly: as §1
The test system of experiment [6] is THRa:RXRa (NR concentration 90 nM, RXRa partner concentration 90 nM). A digest of the protocol:
as §1

For experiment [7], the system named is THRa homodimer (NR concentration 90 nM). Put shortly:
as §1

Experiment [8] has as its system VDR homodimer (NR concentration 270 nM). Put shortly:
as §1

On to GATACAGGGTCATGGCCAGAGTACGCGTATTGAT, for which the PBM binding z-score worked out at 3.44 in experiment [1]; 5.62 in experiment [2]; 5.09 in experiment [3]; 2.44 in experiment [4]; 6.72 in experiment [5]; 3.78 in experiment [6]. The PBM binding z-score in experiment [7] was 0.968; in experiment [8], 2.77.
As to CGAACTAGGTCATCCAGGACAGTGAATACATTGA, the PBM binding z-score in experiment [1] was determined as 3.06; in experiment [2], 4.04; in experiment [3], 4.85; in experiment [4], 2.52; in experiment [5], 2.79; in experiment [6], 3.59. Further, the PBM binding z-score was 1.84 in experiment [7] and 1.96 in experiment [8].
For CCTAGTAGGTCAAGGTCACACACGCTATAGGTAC, the PBM binding z-score in experiment [1] is 5.28; in experiment [2], 6.17; in experiment [3], 7.17; in experiment [4] it was 2.82; in experiment [5] it was 6.23; in experiment [6], 4.3. Moreover, the PBM binding z-score amounted to 4.17 in experiment [7] and 3.86 in experiment [8].
For the sequence TCGAGTAGGTTTCCAATGGGGCATTCAGCTTTCT, the PBM binding z-score in experiment [1] was -0.0582; in experiment [2], -0.76; in experiment [3] it was -0.806; in experiment [4], 0.449; in experiment [5], -0.581; in experiment [6] it was -0.683. Moreover, the PBM binding z-score was -0.262 in experiment [7] and -0.443 in experiment [8].
For the sequence CCTACTGGGCCATCAGGTCATGGATATCAACGTT, the PBM binding z-score in experiment [1] is 2.95; in experiment [2] it was 2.25; in experiment [3], 2.22; in experiment [4], -0.124; in experiment [5], 1.66; in experiment [6], 3.47. For the same sequence, the PBM binding z-score in experiment [7] worked out at 3.47; in experiment [8], 0.959.
Consider ACATGTAGGTTAGCTGGGGTCATTCAGACTAGGC, for which the PBM binding z-score worked out at 3.72 in experiment [1]; 4.24 in experiment [2]; 2.97 in experiment [3]; 2.34 in experiment [4]; 5.59 in experiment [5]; 5.12 in experiment [6]. Also, the PBM binding z-score in experiment [7] was found to be 3.49; in experiment [8], 5.66.
Regarding TGTCAAAGTTCAAAGGTAACATAAGTATCCACAC, the PBM binding z-score came out at 3.83 in experiment [1]; 6.56 in experiment [2]; 6.03 in experiment [3]; 4.43 in experiment [4]; 6.86 in experiment [5]; 3.53 in experiment [6]. The PBM binding z-score in experiment [7] was 0.27; in experiment [8], 4.17.
